{
  "source": "the supplement of paper PMC11865577",
  "note": "Where a name gives a salt, the structure may show the parent alone.",
  "data": [
    {"tested_on": "hsa-mir-21 loop", "assay": "normalised indicator fluorescence (fraction of RNA + indicator signal without compound); higher = less displacement of indicator (weaker competition)", "details": "compound concentration: 5 uM; 30 min; indicator: TO-PRO-3 0.5 uM; RNA concentration: 0.5 uM", "method_in_brief": "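For the displacement screen, RNA and a TO-PRO-1 or TO-PRO-3 indicator were held in 20 mM phosphate pH 7.0 with 20 mM NaCl and 80 mM KCl in 96-well plates. After adding 0.25 μL of each 1 mM DMSO stock (about 5 uM final) and waiting 30 min, fluorescence was measured on an Infinite 200 PRO with excitation at 485 or 620 nm. Each value is the mean of two independent experiments, expressed as blank-subtracted indicator fluorescence relative to the no-compound RNA-plus-indicator signal.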", "values": [
      {"smiles": "CC(=O)Oc1c(C)c(C)c2c(c1C)CCC(C)(CCC[C@H](C)CCC[C@H](C)CCCC(C)C)O2", "note": "(stereo not given in full) [Vitamin E Acetate]", "normalised indicator fluorescence": 1.04},
      {"smiles": "COc1nccnc1NS(=O)(=O)c1ccc(NC(=O)/C=C/c2ccc([N+](=O)[O-])s2)cc1", "note": "[Necrosulfonamide]", "normalised indicator fluorescence": 1.08},
      {"smiles": "CN(NC(=O)CC(=O)NN(C)C(=S)c1ccccc1)C(=S)c1ccccc1", "note": "[Elesclomol]", "normalised indicator fluorescence": 1.03},
      {"smiles": "O=c1ccc2ccc(O)cc2o1", "note": "[7-Hydroxycoumarin]", "normalised indicator fluorescence": 0.997},
      {"smiles": "O=C(O)/C=C/c1ccc(Cn2ccnc2)cc1", "note": "[Ozagrel hydrochloride]", "normalised indicator fluorescence": 1.02},
      {"smiles": "Fc1ccc(-c2nc3n(c2-c2ccncc2)CCS3)cc1", "normalised indicator fluorescence": 1.02},
      {"smiles": "O=[N+]([O-])c1ccc(-c2nc(-c3ccc(F)cc3)c(-c3ccncc3)[nH]2)cc1", "normalised indicator fluorescence": 1.03},
      {"smiles": "OC[C@H]1O[C@@H](Oc2ccc(O)cc2)[C@H](O)[C@@H](O)[C@@H]1O", "note": "[Arbutin]", "normalised indicator fluorescence": 1.03},
      {"smiles": "COc1ccc(O)cc1", "note": "[4-Methoxyphenol]", "normalised indicator fluorescence": 1.05},
      {"smiles": "CCNC(=O)c1noc(-c2cc(C(C)C)c(O)cc2O)c1-c1ccc(CN2CCOCC2)cc1", "note": "[Luminespib]", "normalised indicator fluorescence": 1.02},
      {"smiles": "O=c1cc(-c2ccc(O)cc2)oc2cc(O)cc(O)c12", "note": "[Apigenin]", "normalised indicator fluorescence": 1},
      {"smiles": "O=C1O[C@H]([C@@H](O)CO)C(O)=C1O", "note": "[L(+)-Ascorbic acid]", "normalised indicator fluorescence": 1},
      {"smiles": "O=c1ncn2nc(Sc3ccc(F)cc3F)ccc2c1-c1c(Cl)cccc1Cl", "note": "[Neflamapimod]", "normalised indicator fluorescence": 1.04},
      {"smiles": "Cc1cccc(CC(=O)N2CCc3c2ccc(-c2cn(C)c4ncnc(N)c24)c3F)n1", "normalised indicator fluorescence": 1.04},
      {"smiles": "CC(=O)O[C@H]1C[C@@]2(C)[C@@H](C[C@@H](O)[C@H]3[C@@]4(C)CC[C@@H](O)[C@@H](C)[C@@H]4CC[C@@]32C)/C1=C(\\CCC=C(C)C)C(=O)O", "note": "[Sodium fusidate]", "normalised indicator fluorescence": 1.07},
      {"smiles": "CC(=O)CCCCn1c(=O)c2c(ncn2C)n(C)c1=O", "note": "[Pentoxifylline]", "normalised indicator fluorescence": 1.04},
      {"smiles": "Cc1c(C)c2c(c(C)c1O)CC[C@@](C)(CCC[C@H](C)CCC[C@H](C)CCCC(C)C)O2", "note": "[Vitamin E]", "normalised indicator fluorescence": 1.01},
      {"smiles": "O=C(NC(Cc1cc(=O)[nH]c2ccccc12)C(=O)O)c1ccc(Cl)cc1", "note": "(stereo not given) [Rebamipide]", "normalised indicator fluorescence": 1.03},
      {"smiles": "NC(=O)c1ccc(N(C(N)=O)c2c(F)cccc2F)nc1-c1ccc(F)cc1F", "normalised indicator fluorescence": 1.02},
      {"smiles": "CC(C)OC(=O)CCC/C=C\\C[C@@H]1[C@@H](CC[C@@H](O)CCc2ccccc2)[C@H](O)C[C@@H]1O", "note": "[Latanoprost]", "normalised indicator fluorescence": 0.978},
      {"smiles": "CCCC(C(=O)OCCN(CC)CC)(c1ccccc1)c1ccccc1", "note": "[Proadifen hydrochloride]", "normalised indicator fluorescence": 1},
      {"smiles": "COC1=C2C[C@@H](C)C[C@H](OC)[C@H](O)[C@@H](C)/C=C(\\C)[C@H](OC(N)=O)[C@@H](OC)/C=C\\C=C(/C)C(=O)NC(=CC1=O)C2=O", "note": "[Geldanamycin]", "normalised indicator fluorescence": 1.05},
      {"smiles": "COc1ccc(C(=C2C(=O)Nc3ccccc32)c2ccc(OC)cc2)cc1", "normalised indicator fluorescence": 1.03},
      {"smiles": "O=C1C[C@@H](c2ccc(O)cc2)Oc2cc(O)cc(O)c21", "note": "[Naringenin]", "normalised indicator fluorescence": 1.05},
      {"smiles": "[I-].[K+]", "note": "[Potassium iodide]", "normalised indicator fluorescence": 1.03},
      {"smiles": "CO[C@H]1/C=C/O[C@@]2(C)Oc3c(C)c(O)c4c(c3C2=O)C2=NC3(CCN(CC(C)C)CC3)NC2=C(NC(=O)/C(C)=C\\C=C\\[C@H](C)[C@H](O)[C@@H](C)[C@@H](O)[C@@H](C)[C@H](OC(C)=O)[C@@H]1C)C4=O", "note": "[Rifabutin]", "normalised indicator fluorescence": 0.969},
      {"smiles": "O=C(O)/C=C/c1ccc(Cn2ccnc2)cc1", "note": "[Ozagrel]", "normalised indicator fluorescence": 1.03},
      {"smiles": "CC1(C)OC(=O)C=C[C@]2(C)[C@H]3CC[C@@]4(C)[C@H](c5ccoc5)OC(=O)[C@H]5O[C@]54[C@]3(C)C(=O)C[C@@H]12", "note": "[Obacunone]", "normalised indicator fluorescence": 1.08},
      {"smiles": "NNC(=O)c1ccncc1", "note": "[Isoniazid]", "normalised indicator fluorescence": 1.07},
      {"smiles": "CC1=NN(c2ccccc2)C(=O)C1", "note": "[Edaravone]", "normalised indicator fluorescence": 1.04},
      {"smiles": "CC(C)(O)[C@@H]1CC[C@](C)([C@H]2[C@@H](O)C[C@@]3(C)[C@@H]4C[C@H](O)[C@H]5C(C)(C)[C@@H](O[C@@H]6OC[C@@H](O)[C@H](O)[C@H]6O[C@@H]6O[C@H](CO)[C@@H](O)[C@H](O)[C@H]6O)CC[C@@]56C[C@@]46CC[C@]23C)O1", "note": "[Astragaloside III]", "normalised indicator fluorescence": 1.02},
      {"smiles": "O=C(Nc1ccc2[nH]nc(-c3ccncc3)c2c1)[C@@H]1CCN(CC(=O)N2CCN(c3ccc(-c4ncccn4)cc3)CC2)C1", "normalised indicator fluorescence": 1},
      {"smiles": "O=C(COc1ccc(Cl)cc1)NC1CCC(NC(=O)COc2ccc(Cl)cc2)CC1", "note": "(stereo not given)", "normalised indicator fluorescence": 1.03},
      {"smiles": "Oc1cc(O)c2c(c1)O[C@H](c1ccc(O)c(O)c1)[C@@H](O)C2", "note": "[Cianidanol]", "normalised indicator fluorescence": 1.06},
      {"smiles": "C[C@@H]1O[C@@H](O[C@@H]2[C@@H](O)[C@H](OCCc3ccc(O)c(O)c3)O[C@H](CO)[C@H]2OC(=O)/C=C/c2ccc(O)c(O)c2)[C@H](O)[C@H](O)[C@H]1O", "note": "[Verbascoside]", "normalised indicator fluorescence": 1.01}
    ]}
  ]
}
